Several values for one entry are separate records, joined by “and”; a condition that tells them apart may be missing. Identical values can stand only once. Like-named read-outs stand apart in the source and are kept apart here.
Experiments:
[1] = tested on: T1, YANK3; conditions: concentration: 1 μM, replicates: in singlicate, n = 1
T1 construct: gene STK32C

[2] = tested on: T2, YES; conditions: concentration: 1 μM, replicates: in singlicate, n = 1
T2 construct: gene YES1

[3] = tested on: T3, YSK1; conditions: concentration: 1 μM, replicates: in singlicate, n = 1
T3 construct: gene STK25

[4] = tested on: T4, YSK4; conditions: concentration: 1 μM, replicates: in singlicate, n = 1
T4 construct: gene MAP3K19

[5] = tested on: ZAK; conditions: concentration: 1 μM, replicates: in singlicate, n = 1
[6] = tested on: ZAP70; conditions: concentration: 1 μM, replicates: in singlicate, n = 1
[7] = tested on: T5, p38-alpha; conditions: concentration: 1 μM, replicates: in singlicate; n = 1
T5 construct: gene MAPK14

[8] = tested on: T6, p38-beta; conditions: concentration: 1 μM, replicates: in singlicate; n = 1
T6 construct: gene MAPK11

[9] = tested on: p38-delta; conditions: concentration: 1 μM, replicates: in singlicate, n = 1
[10] = tested on: T7, p38-gamma; conditions: concentration: 1 μM, replicates: in singlicate, n = 1
T7 construct: gene MAPK12
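Also: KINOMEscan kinase panel screen.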

| SMILES | %Inh [1] | %Inh [2] | %Inh [3] | %Inh [4] | %Inh [5] | %Inh [6] | %Inh [7] | %Inh [8] | %Inh [9] | %Inh [10] | %Inh ([1]; 1 µM) | %Inh ([2]; 1 µM) | %Inh ([3]; 1 µM) | %Inh ([4]; 1 µM) | %Inh ([5]; 1 µM) | %Inh ([6]; 1 µM) | %Inh ([9]; 1 µM) | %Inh ([10]; 1 µM) |
| --- | --- | --- | --- | --- | --- | --- | --- | --- | --- | --- | --- | --- | --- | --- | --- | --- | --- | --- |
| N#Cc1c(N2CCOCC2)sc(-c2ccn[nH]2)c1-c1ccc(Cl)cc1 | 16% | 7% | 0% | 28% | 0% | 0% | 7% | 14% | 0% | 6% | – | – | – | – | – | – | – | – |
| O=C(Nc1cccc(-c2nn3ncccc3c2-c2ccnc(Nc3cccc(C(F)(F)F)c3)n2)c1)c1c(F)cccc1F [GSK299495] | 10% | 98.7% | 0% | 33% | 87% | 51% | 43% | 24% | 53% | 13% | – | – | – | – | – | – | – | – |
| c1ccc(-c2cc(-c3c[nH]nc3-c3ccccn3)ccn2)cc1 [GW576604] | 0% | 0% | 0% | 13% | 16% | 0% | 47% | 0% | 40% | 0% | – | – | – | – | – | – | – | – |
| O=C(c1ccc(-c2cc(-c3c[nH]nc3-c3ccccn3)ccn2)cc1)N1CCOCC1 [GW812171] | 0% | 0% | 0% | 0% | 29% | 0% | 20% | 8% | 0% | 0% | – | – | – | – | – | – | – | – |
| Cl.Nc1ncnc2occ(-c3ccc(NC(=O)Nc4cc(C(F)(F)F)ccc4F)cc3)c12 [SB-707548] | 7% | 60% | 50% | 99.9% | 42% | 19% | 86% | 63% | 93.4% | 96.8% | – | – | – | – | – | – | – | – |
| CC(=O)Nc1ccc(COc2ccc(Nc3ccnc4cc(-c5ccccn5)ccc34)cc2)cc1.Cl [GW440148] | 0% | 23% | 18% | 18% | 73% | 0% | 28% | 0% | 40% | 0% | – | – | – | – | – | – | – | – |
| CN1c2ccc(CNc3ccc(F)cc3)cc2-c2c(cnn2C)S1(=O)=O | 0% | 0% | 0% | 0% | 0% | 0% | 0% | 0% | 0% | 14% | – | – | – | – | – | – | – | – |
| COc1ccc(COc2cc(-n3cnc4ccccc43)sc2C(N)=O)cc1 [GSK1024304] | 0% | 0% | 0% | 15% | 14% | 0% | 35% | 0% | 36% | 0% | – | – | – | – | – | – | – | – |
| CCc1nc(-c2cccc(C)c2)c(-c2ccnc(NCc3ccccc3)c2)s1 | 19% | 0% | 6% | 0% | 11% | 0% | 99.8% | 69% | 0% | 0% | – | – | – | – | – | – | – | – |
| CN1c2ccc(NCc3ccc(F)cc3)cc2-c2c(cnn2C)S1(=O)=O | 0% | 0% | 0% | 8% | 0% | 0% | 0% | 0% | 13% | 0% | – | – | – | – | – | – | – | – |
| Cl.Cl.Cl.Fc1ccc(-c2ncn(C3CCNCC3)c2-c2ccnc(Nc3ccccc3)n2)cc1 [SB-238039] | – | – | – | – | – | – | 100% | 100% | – | – | 58% and 48% | 22% and 26% | 10% and 0% | 39% and 0% | 11% and 0% | 12% and 14% | 98.6% and 99.7% | 93.1% and 100% |
| COc1ccc(Nc2ncc(C#N)c(Nc3ccccc3C(N)=O)n2)cc1N1CCN(C)CC1.Cl [GSK1558669] | 48% | 98.8% | 95.2% | 99.7% | 64% | 98.1% | 0% | 0% | 0% | 32% | – | – | – | – | – | – | – | – |
| CCc1ccnc(/C=C/c2n[nH]c3cc(Sc4ccccc4C(=O)NC)ccc23)c1 | 0% | 4% | 0% | 60% | 37% | 20% | 0% | 0% | 7% | 7% | – | – | – | – | – | – | – | – |
| COc1cc2c(cc1OC[C@@H](O)CO)ncc1c3ccc(C#N)cc3[nH]c21 | 0% | 0% | 0% | 90% | 1% | 0% | 5% | 15% | 0% | 18% | – | – | – | – | – | – | – | – |
| CCCCCc1nc2c(N)ncnc2n1CCCCC [SKF-97255] | 0% | 0% | 12% | 14% | 13% | 13% | 0% | 19% | 0% | 50% | – | – | – | – | – | – | – | – |
| Cc1cn2c(=O)cc(N3CCOCC3)nc2n1Cc1cccc(Cl)c1Cl [GSK2334006] | 34% | 21% | 0% | 75% | 6% | 6% | 46% | 16% | 22% | 0% | – | – | – | – | – | – | – | – |

— article PMC5540273 (PLoS ONE, 2017)
